# Laboratory results reported in PubChem BioAssay (EPA / NIEHS).
# Records with an inconclusive call do not appear. Active and inactive are the calls of the source. Rule for the calls: active = hit-call score of the fitted dose curve at least 0.9, where 1 is the maximum; inconclusive = response in the unintended direction; inactive = score below 0.9.
# Target: Cellular tumor antigen p53 (Homo sapiens) (UniProt P04637)
# Test: TOX21_p53_BLA_p5_ratio: Tox21 HCT-116 p53 Agonism Beta-lactamase Assay, Ratio, Phase 5 (AID 2283599)
# Method in brief: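 HCT-116 cells carrying a p53-inducible beta-lactamase reporter were seeded at 4000 cells/well and dosed after 5 h with compound in DMSO (217-fold dilution). After 16 h at 37C, CCF4-AM substrate was added for 2 h, and the 460/530 nm emission ratio was scored as gain-of-signal versus DMSO.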
# Sequence of Cellular tumor antigen p53 (Homo sapiens) (P04637 whole entry, looked up): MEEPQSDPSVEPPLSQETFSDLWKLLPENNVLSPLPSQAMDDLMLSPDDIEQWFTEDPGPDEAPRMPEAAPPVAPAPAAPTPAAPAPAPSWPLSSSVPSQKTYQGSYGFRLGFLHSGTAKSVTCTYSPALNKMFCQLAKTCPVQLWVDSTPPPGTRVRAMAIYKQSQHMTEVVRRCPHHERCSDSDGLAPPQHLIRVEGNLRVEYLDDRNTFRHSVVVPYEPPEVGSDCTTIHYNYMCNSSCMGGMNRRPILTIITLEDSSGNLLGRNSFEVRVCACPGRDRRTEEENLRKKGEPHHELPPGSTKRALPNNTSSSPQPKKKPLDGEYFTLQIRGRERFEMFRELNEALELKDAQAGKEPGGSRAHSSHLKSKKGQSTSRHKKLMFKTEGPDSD
row,SMILES,outcome
1,CC(=O)OCC(=O)[C@H]1CC[C@H]2[C@@H]3CC[C@H]4C[C@H](O)CC[C@]4(C)[C@H]3C(=O)C[C@]12C,inactive
2,COc1cccc(C(=O)CCN[C@@H](C)[C@H](O)c2ccccc2)c1,inactive
3,CN1CCC(O)(c2ccc(F)cc2)C(C(=O)c2ccc(F)cc2)C1 (centres undefined),inactive
4,C[N+](C)(C)C,inactive
5,COC(=O)C(C)N(C(=O)c1ccco1)c1c(C)cccc1C (centres undefined),inactive
6,COc1cc(C[C@H](C)N)c(OC)cc1Br,inactive
7,CCN(CC)C(=O)[C@@H]1C=C2c3cccc4[nH]cc(c34)C[C@H]2N(C)C1,inactive
8,CCC(=O)O[C@](Cc1ccccc1)(c1ccccc1)[C@H](C)CN(C)C,inactive
9,CCN(CC)CCOC(=O)C(O)(c1ccccc1)c1ccccc1,inactive
10,CC(=O)OCC1=C(C(=O)O)N2C(=O)[C@@H](N)[C@H]2SC1,inactive
11,C[C@]12CC[C@H]3[C@@H](CCC4=CC(=O)CC[C@@H]43)[C@@H]1CC[C@@H]2O,inactive
12,CCOP(=S)(OCC)Oc1cc(-c2ccccc2)on1,inactive
13,c1ccc(C2CC2)c(OCC2=NCCN2)c1,inactive
14,CNCC(O)c1ccc(O)cc1 (centres undefined),inactive
15,O=C(O)CBr,inactive
16,CCCC[P+](CC)(CCCC)CCCC (tested in a mixture with another compound),inactive
17,COC1=CC(=O)O[C@@H](CCc2ccccc2)C1,inactive
18,O=C(Cl)OCc1ccccc1,inactive
19,COc1cc(CC(C)N)c(OC)cc1Br (centres undefined),inactive
20,CC(C)(C)NCC(O)c1cc(Cl)c(N)c(C(F)(F)F)c1 (centres undefined),inactive
21,II,inactive
22,NCc1cccnc1,inactive
23,OC(c1ccccc1)(c1ccccc1)C1CN2CCC1CC2 (centres undefined),inactive

# Tested on: not listed separately
# Test: TOX21_p53_BLA_p5_viability: Viability Assessment in the Tox21 HCT-116 p53 Agonism Beta-lactamase Assay, Phase 5 (AID 2283600)
# Method in brief: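 Luciferase-coupled ATP quantitation of cells treated for 16 h (37C, 5% CO2) with test chemicals delivered in DMSO via a 217-fold dilution; 4000 cells/well; reagent incubated 30 min at room temperature before luminescence reading.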
row,SMILES,outcome
1,CC(=O)OCC(=O)[C@H]1CC[C@H]2[C@@H]3CC[C@H]4C[C@H](O)CC[C@]4(C)[C@H]3C(=O)C[C@]12C,inactive
2,COc1cccc(C(=O)CCN[C@@H](C)[C@H](O)c2ccccc2)c1,inactive
3,CC(C)NCC(O)c1ccc([N+](=O)[O-])cc1 (centres undefined),inactive
4,C[N+](C)(C)C,inactive
5,COc1cc(C[C@@H](C)N)c(OC)cc1Br,inactive
6,CCN(CC)C(=O)[C@@H]1C=C2c3cccc4[nH]cc(c34)C[C@H]2N(C)C1,inactive
7,CCBr,inactive
8,CC[C@H]1[C@@H]2C[C@H]3[C@@H]4N(C)c5ccccc5[C@]45C[C@@H](C2C5O)N3[C@@H]1O (some centres undefined),inactive
9,Cc1nc2ccccc2c(=O)n1-c1ccccc1Cl,inactive
10,COC(=O)[C@H]1[C@@H](OC(=O)c2ccccc2)C[C@@H]2CC[C@H]1N2C,inactive
11,CN1C[C@H](CNC(=O)OCc2ccccc2)C[C@@H]2c3cccc4c3c(cn4C)C[C@H]21,inactive
12,CCN(CC)CCOC(=O)C(O)(c1ccccc1)c1ccccc1,inactive
13,CCOP(=S)(OCC)Oc1cc(C)nc(N(CC)CC)n1,inactive
14,O=C1c2ccccc2C(=O)c2ccccc21,inactive
15,c1ccc(C2CC2)c(OCC2=NCCN2)c1,inactive
16,CNCC(O)c1ccc(O)cc1 (centres undefined),inactive
17,O=C(O)CBr,inactive
18,CCCC[P+](CC)(CCCC)CCCC (tested in a mixture with another compound),inactive
19,COC1=CC(=O)O[C@@H](CCc2ccccc2)C1,inactive
20,O=C(Cl)OCc1ccccc1,inactive
21,COc1cc(CC(C)N)c(OC)cc1Br (centres undefined),inactive
22,CC(C)(C)NCC(O)c1cc(Cl)c(N)c(C(F)(F)F)c1 (centres undefined),inactive
23,NCc1cccnc1,inactive
24,OC(c1ccccc1)(c1ccccc1)C1CN2CCC1CC2 (centres undefined),inactive
25,ClCC(Br)CBr (centres undefined),inactive
26,Clc1c(Cl)c(Cl)c(Cl)c(Cl)c1Cl,inactive
